Test results as given in PubChem BioAssay (NCATS).
Several values for one entry are separate records, joined by “and”; a condition that tells them apart may be missing. Identical values can stand only once. Records with an inconclusive call do not appear. A number with no mark means an inactive call. Activity calls are given as the source filed them. Calls come from the whole dose curve; as a rule, active = well fitted curve in the direction sought with a large enough effect; inconclusive = small, poorly fitted or top-dose-only effect, or another doubt; inactive = no such curve, though single readings can be large; an effect the other way counts as inactive or inconclusive.

What was measured:
[1] = Viability qHTS for spleen associated tyrosine kinase inhibitor (SYKi) naive MV4-11 cells (AID 1963823); note: nearly all actives have a fitted effect of over 40% in size
Procedure, shortened: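 Cells: MV4-11, SYK inhibitor naive, 500 per well. Treatment: library compounds, 72 hr, 37 C, 5% CO2. Read-out: CellTiter-Glo luminescence after 10 min RT.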

[2] = Viability qHTS for spleen associated tyrosine kinase inhibitor (SYKi) drug resistant MV4-11 cells (AID 1963824); note: nearly all actives have a fitted effect of over 35% in size
Procedure, shortened: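 CellTiter-Glo luminescence, read 10 min after reagent addition, reports viability after a 72 hr compound exposure. Cells are an MV4-11 line made resistant to SYK inhibition, seeded at 500 per well onto compound-containing plates.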

[3] = Quantitative highthroughput screen to assess conditional lethalithy of NOMO1 cells grown in RPMI1640 with untreated serum (RPMI+s) (AID 1963876); note: nearly all actives have a fitted effect of over 35% in size;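 for Viability: 100% = DMSO wells and 0% = empty wells without cells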
Procedure, shortened: (§1)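 Each medium arm—HPLM with 10% dialyzed FBS, or RPMI1640 with 5 mM glucose and 10% untreated or dialyzed FBS—was screened against an 11-point, 3-fold compound titration for 48 h at 37 °C, with CellTiter-Glo luminescence as endpoint.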

[4] = Quantitative highthroughput screen to assess conditional lethalithy of NOMO1 cells grown in RPMI1640 with dialyzed fetal bovine serum (RPMI+ds) (AID 1963877); note: nearly all actives have a fitted effect of over 30% in size;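 for Viability: series mostly up to about 46 µM; 100% = DMSO control wells and 0% = empty wells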
Procedure, shortened: as §1

[5] = Quantitative highthroughput screen to assess conditional lethalithy of NOMO1 cells grown in Human Plasma-Like Medium with dialyzed fetal bovine serum (HPLM+ds) (AID 1963878); note: nearly all actives have a fitted effect of over 35% in size;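 for Viability: 100% = DMSO wells and 0% = empty wells on each plate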
Procedure, shortened: as §1

[6] = Quantitative highthroughput screen to assess conditional lethalithy of P12 Ichikawa cells grown in Human Plasma-Like Medium with dialyzed fetal bovine serum (HPLM+ds) (AID 1963879); details: Potency: viability; note: nearly all actives have a fitted effect of over 35% in size; for Viability: series mostly up to about 46 µM
Procedure, shortened: as §1

[7] = Quantitative highthroughput screen to assess conditional lethalithy of P12 Ichikawa cells grown in RPMI1640 with untreated serum (RPMI+s) (AID 1963881); details: Potency: viability; note: nearly all actives have a fitted effect of over 35% in size;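 for Viability: series mostly up to about 46 µM; 100% = DMSO wells and 0% = empty wells without cells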
Procedure, shortened: as §1

[8] = Cellular viability qHTS for adrenocortical cancer (ACC) cell line NCI-H295R (AID 1963990); note: nearly all actives have a fitted effect of over 60% in size
Procedure, shortened: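 Viability of NCI-H295R after 48 h of treatment (final up to 46 uM) measured through cellular ATP luminescence.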

[9] = Quantitative highthroughput screen to assess conditional lethalithy of SEM cells grown in Human Plasma-Like Medium with dialyzed fetal bovine serum (HPLM+ds) (AID 1963882); note: nearly all actives have a fitted effect of over 35% in size; for Viability: series mostly up to about 46 µM
Procedure, shortened: as §1

[10] = Cellular viability qHTS for adrenocortical cancer (ACC) cell line SW-13 (AID 1963989); details: SW-13 ACC cells viability, CellTiter-Glo, 48 h; activity (max response): hits give low values; note: nearly all actives have a fitted effect of over 65% in size;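 for activity (max response): cells grown in serum-free medium with ITS supplement; % is set by controls: 0 for no effect and ±100 for the full control effect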
Procedure, shortened: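 Here, serum-free SW-13 cultures were dosed up to 46 uM. Following 48 h, ATP-dependent luminescence (CellTiter-Glo) reported viable cells, and logistic modeling produced IC50 values.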

[11] = Quantitative highthroughput screen to assess conditional lethalithy of SEM cells grown in RPMI1640 with dialyzed fetal bovine serum (RPMI+ds) (AID 1963884); note: nearly all actives have a fitted effect of over 35% in size;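 for Viability: series mostly up to about 46 µM; 100% = DMSO control wells and 0% = empty wells without cells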
Procedure, shortened: as §1

[12] = Quantitative highthroughput screen to assess conditional lethalithy of P12 Ichikawa cells grown in RPMI1640 with dialyzed fetal bovine serum (RPMI+ds) (AID 1963880); details: Potency: P12-Ichikawa viability; note: nearly all actives have a fitted effect of over 35% in size;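 for Viability: 100% = DMSO wells and 0% = empty wells on each plate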
Procedure, shortened: as §1

[13] = Quantitative highthroughput screen to assess conditional lethalithy of SEM cells grown in RPMI1640 with unreated serum (RPMI+s) (AID 1963883); note: nearly all actives have a fitted effect of over 35% in size;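 for Viability: 100% = DMSO wells and 0% = empty wells without cells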
Procedure, shortened: as §1
Potency is the fitted concentration of half-maximal effect.

SMILES	Potency [1]	Potency [2]	Potency [3]	Potency [4]	Potency [5]	Potency [6]	Potency [7]	Potency [8]	Potency [9]	activity (max response) [10] [%]	Potency [11]	Potency [12]	Potency [13]	Potency [10]
COC(=O)[C@H](CCCN=C(N)N)NS(=O)(=O)c1ccc(C)cc1	inactive	inactive	inactive	inactive	6.62 µM (active)	inactive	inactive	inactive	–	–	–	–	–	–
N#Cc1c(N(CC(=O)O)CC(=O)O)sc(C(=O)O)c1CC(=O)O	inactive	inactive	inactive	inactive	inactive	16.6 µM (active)	–	inactive	13.2 µM (active)	0.42	–	–	–	–
C[C@H](NC(=O)Cc1cc(F)cc(F)c1)C(=O)N[C@H](C(=O)OC(C)(C)C)c1ccccc1	inactive	14.8 µM (active)	inactive	inactive	inactive	inactive	inactive	–	inactive	3.52	inactive	–	–	–
CCOC(=O)c1ccc(C#Cc2ccc3c(c2)C(C)(C)CCS3)nc1	5.25 µM (active)	3.76 µM (active)	inactive	inactive	inactive	–	inactive	inactive	inactive	-8.69	inactive	inactive	inactive	–
CCC(=O)N[C@H]1CC[C@H](C(=O)N(C)c2ccc(-c3nc4ccccc4o3)cc2)C1	14.8 µM (active)	14.8 µM (active)	inactive	inactive	inactive	inactive	–	inactive	inactive	–	–	–	–	–
CCn1c(-c2nonc2N)nc2cncc(CNC3CCNCC3)c21	2.91 µM (active) and 2.95 µM (active)	7.31 µM (active) and 5.25 µM (active)	9.35 µM (active)	18.7 µM (active)	3.72 µM (active)	6.62 µM (active)	23.5 µM (active)	–	–	-7.16	10.5 µM (active)	–	2.35 µM (active)	–
O=S(=O)(O)CCSSCCS(=O)(=O)O	inactive	inactive	inactive	inactive	inactive	–	inactive	inactive	inactive	0.678	inactive	inactive	inactive	–
O=C(CCCCCCC(=O)Nc1cccnc1)NO	3.32 µM (active)	3.72 µM (active)	20.9 µM (active)	20.9 µM (active)	18.7 µM (active)	–	8.33 µM (active)	4.47 µM (active)	8.33 µM (active)	–	6.62 µM (active)	7.43 µM (active)	–	12.6 µM (active)
OCc1ccc(-c2nn(Cc3ccccc3)c3ccccc23)o1	5.25 µM (active)	4.68 µM (active)	13.2 µM (active)	16.6 µM (active)	16.6 µM (active)	inactive	–	–	–	-19	–	–	–	–
COc1ccc([C@@H]2CNC(=O)C2)cc1OC1CCCC1	inactive	inactive	inactive	inactive	inactive	–	inactive	inactive	inactive	–	inactive	inactive	inactive	–
CC(=O)Nc1ccc([C@H](C)C(=O)Nc2ncc(C(C)C)s2)cc1	1.66 µM (active)	4.61 µM (active)	4.69 µM (active)	8.33 µM (active)	7.43 µM (active)	–	11.8 µM (active)	–	6.62 µM (active)	–	7.43 µM (active)	10.5 µM (active)	7.43 µM (active)	1.26 µM (active)
CC(C)C[C@H](NC(=O)[C@H](CCc1ccccc1)NC(=O)CN1CCOCC1)C(=O)N[C@@H](Cc1ccccc1)C(=O)N[C@@H](CC(C)C)C(=O)[C@@]1(C)CO1	0.003 µM (active)	10.6 nM (active) and 4.7 nM (active)	0.0372 µM (active)	0.0372 µM (active)	0.0372 µM (active)	–	0.0209 µM (active)	65.1 nM (active) and 63.1 nM (active)	0.0132 µM (active)	–	0.0132 µM (active)	0.0235 µM (active)	0.0083 µM (active)	103 nM (active) and 112 nM (active)
C[C@@H](NC(=O)c1ncnc(N)c1Cl)c1ncc(C(=O)Nc2cc(C(F)(F)F)c(Cl)cn2)s1	9.2 µM (active)	16.6 µM (active)	inactive	inactive	16.6 µM (active)	inactive	inactive	–	–	–	inactive	–	inactive	20 µM (active)
N#CC1(c2ccc(NC(=O)c3cccnc3NCc3ccncc3)cc2)CCCC1	2.31 µM (active)	5.17 µM (active)	inactive	inactive	inactive	–	inactive	inactive	inactive	-5.11	1.66 µM (active)	inactive	inactive	–
Cc1nc(Nc2n[nH]c3c2CN(C(=O)N[C@H](CN(C)C)c2ccccc2)C3(C)C)c2sccc2n1	0.0132 µM (active)	0.0118 µM (active)	1.32 µM (active)	3.72 µM (active)	1.48 µM (active)	–	1.66 µM (active)	28.2 µM (active)	0.743 µM (active)	–	1.18 µM (active)	1.48 µM (active)	0.332 µM (active)	–
COc1cccc(OC)c1-c1cc(C(=O)NC2(C(=O)O)C3CC4CC(C3)CC2C4)nn1-c1ccnc2cc(Cl)ccc12 (stereo not drawn)	9.34 µM (active)	5.9 µM (active)	inactive	inactive	inactive	–	inactive	inactive	inactive	-4.12	inactive	inactive	inactive	–
C=CC(=O)Nc1ccc2ncnc(Nc3ccc(OCc4cccc(F)c4)c(Cl)c3)c2c1	5.8 µM (active) and 5.9 µM (active)	2.31 µM (active) and 4.68 µM (active)	2.64 µM (active)	3.32 µM (active)	2.35 µM (active)	7.43 µM (active)	7.43 µM (active)	6.31 µM (active)	–	–	–	–	7.43 µM (active)	0.631 µM (active)
CC(C)[C@H](CO)Nc1nc(Nc2cccc(Cl)c2)c2ncn(C(C)C)c2n1	2.59 µM (active)	3.32 µM (active)	2.09 µM (active)	2.35 µM (active)	0.743 µM (active)	–	8.33 µM (active)	20 µM (active)	1.32 µM (active)	–	0.418 µM (active)	5.9 µM (active)	0.372 µM (active)	22.4 µM (active)
O=C(Nc1cccc(Cl)c1)Nc1ncc(CCNc2ncnc3ccsc23)s1	0.0206 µM (active)	0.0326 µM (active)	0.296 µM (active)	0.332 µM (active)	0.105 µM (active)	0.372 µM (active)	0.418 µM (active)	3.55 µM (active)	–	–	0.209 µM (active)	–	0.209 µM (active)	28.2 µM (active)
COc1ccc2cccc(CCNC(C)=O)c2c1	inactive	inactive	inactive	inactive	inactive	inactive	inactive	inactive	–	13	–	–	–	–
COc1ccc(-c2ccc3ncc4c(c3c2)n(-c2ccc(N3CCNCC3)c(C(F)(F)F)c2)c(=O)n4C)cn1	0.0263 µM (active)	13 nM (active) and 16.4 nM (active) and 29.5 nM (active)	0.526 µM (active)	0.469 µM (active)	0.148 µM (active)	1.05 µM (active)	–	0.126 µM (active)	0.0743 µM (active)	–	–	–	0.0209 µM (active)	0.316 µM (active)
Clc1ccc(C(Cn2ccnc2)OCc2c(Cl)cccc2Cl)c(Cl)c1 (stereo not drawn)	16.8 µM (active) and 8.33 µM (active)	21.1 µM (active) and 8.33 µM (active)	inactive	inactive	inactive	inactive	–	25.1 µM (active)	inactive	–	inactive	–	inactive	–
COc1ccc2c(Oc3ccc(NC(=O)c4c(C)n(CC(C)(C)O)n(-c5ccccc5)c4=O)cc3F)ccnc2c1	0.0934 µM (active)	0.148 µM (active)	inactive	18.7 µM (active)	inactive	inactive	inactive	–	–	–	–	–	3.32 µM (active)	–
Clc1ccc(C2(c3ccc(-c4cn[nH]c4)cc3)CCNCC2)cc1	2.31 µM (active) and 2.63 µM (active)	5.17 µM (active) and 7.42 µM (active)	14.8 µM (active)	4.18 µM (active)	3.32 µM (active)	5.26 µM (active)	–	15.8 µM (active)	–	–	–	–	9.35 µM (active)	–
CC(O)(C#Cc1ccc2c(c1)N(c1nc(N)ncc1Cl)CC2)c1nccs1 (stereo not drawn)	13 µM (active)	10.3 µM (active)	inactive	inactive	inactive	inactive	–	–	–	–	inactive	–	–	–
Cc1ccccc1-n1c(Cn2nc(-c3cccc(O)c3)c3c(N)ncnc32)nc2cccc(C)c2c1=O	6.61 µM (active)	11.6 µM (active)	1.18 µM (active)	2.35 µM (active)	1.66 µM (active)	2.96 µM (active)	–	–	inactive	-11.8	inactive	–	inactive	–
COC(=O)N[C@H](C(=O)N[C@@H](Cc1ccccc1)[C@@H](O)CN(Cc1ccc(-c2ccccn2)cc1)NC(=O)[C@@H](NC(=O)OC)C(C)(C)C)C(C)(C)C	inactive	inactive	inactive	inactive	inactive	–	inactive	inactive	inactive	-5.43	inactive	inactive	inactive	–
COc1cc(Nc2ncc(F)c(Nc3ccc4c(n3)N(COP(=O)(O)O)C(=O)C(C)(C)O4)n2)cc(OC)c1OC	92 nM (active) and 259 nM (active) and 83.3 nM (active)	130 nM (active) and 461 nM (active) and 148 nM (active)	inactive	inactive	inactive	inactive	inactive	15.8 µM (active)	–	–	–	–	–	14.1 µM (active)
C[C@@H](N)C1CCC(C(=O)Nc2ccncc2)CC1 (stereo partly drawn)	inactive	inactive	inactive	inactive	inactive	–	inactive	inactive	inactive	-5.19	inactive	inactive	inactive	–
C[C@@H](NCc1cc2ccccc2[nH]1)c1cccc2ccccc12	6.61 µM (active)	7.42 µM (active)	inactive	inactive	inactive	inactive	inactive	12.6 µM (active)	–	–	–	–	–	25.1 µM (active)
